The whole screen tested about 48,000 compounds, of which about 13,000 (27%) showed an effect of 50% or more. The list shows a part of the results.
tested on: Wolbachia pipientis; assay: Anti-Wolbachia Cell-Based Screen; assay type: functional; set-up: scale not given: in the data most compounds retested in dose-response had high values; settings: 5 µM

With `O=C1NC2(Cc3ccccc31)CN(CC1CCCC1)C2` as the compound, how does the “Percent Effect” value read?
Its value is 92.98%.

`CCc1nsc(N2CCCN(C(=O)COc3ccccc3)CC2)n1` was tested. Which “Percent Effect” value did it give?
The value was 6.055%.

For `CN(C)c1ncc2c(n1)CCCC2NC(=O)C1CC1` (configuration not stated), which “Percent Effect” value is on record?
The value was 13.73%.

With `CCc1nnc(Nc2cc(C)nc(C3CCN(c4ncccn4)C3)n2)s1` (configuration not stated) as the compound, how does the “Percent Effect” value read?
Its value is 164.2%.

`Cc1nc(CNC(=O)C(C)(C)c2ccc(F)cc2)no1` was tested. Which “Percent Effect” value did it give?
The value was 7.656%.

For `CC(C)c1ncc2c(n1)CN(Cc1ccc(C(N)=O)cc1)CC2`, which “Percent Effect” value is on record?
Its value is -9.095%.

Which “Percent Effect” value does the source give for `CCNC(=O)c1cnc(Cc2ccc(F)cc2)s1` here?
The value was -2.208%.

How did the “Percent Effect” value turn out when `Cn1cc(NC(=O)c2cccc(Cl)c2)c(=O)n(C)c1=O` was run?
The value was -1.289%.

Which “Percent Effect” value does the source give for `Cn1cc(S(=O)(=O)Nc2ccc3[nH]c(C4CCC4)nc3c2)cn1` here?
The value was -3.023%.

For `CCS(=O)(=O)CC(=O)NCC1(c2c(F)cccc2F)CCCC1`, which “Percent Effect” value is on record?
Its value is -2.417%.

How did the “Percent Effect” value turn out when `CC(=O)NC1CCCN(C(=O)NCCOc2ccc3c(c2)OCO3)C1` (configuration not stated) was run?
Its value is 106.3%.

For `Cc1nc(NC(=O)C2(C)CN(C)CCO2)sc1C.Cl` (configuration not stated), which “Percent Effect” value is on record?
Its value is 123.3%.

Which “Percent Effect” value does the source give for `CC(=O)c1cccc(-c2nc3c([nH]2)CCNC3)c1F` here?
The value was -6.254%.

How did the “Percent Effect” value turn out when `COc1cc(CN2CCCC2)ccc1Oc1ccc2c(c1)CC(CN)O2` (configuration not stated) was run?
The value was -3.423%.

Which “Percent Effect” value does the source give for `c1ccc2c(Cc3nnc([C@H]4CCN(C5CCOCC5)C4)o3)c[nH]c2c1` here?
Its value is 1.602%.

With `CCc1nc(CN2CCN(C(=O)c3csc(C(C)C)n3)CC2)no1` as the compound, how does the “Percent Effect” value read?
Its value is -9.148%.

For `C1CCCN(c2nc(C3CC3)no2)CC1`, which “Percent Effect” value is on record?
Its value is 3.376%.

`CC(C)(C)c1cc(NC(=O)CN2CCCCC2Cn2cncn2)on1` (configuration not stated) was tested. Which “Percent Effect” value did it give?
The value was -6.385%.

How did the “Percent Effect” value turn out when `NCC(=O)N1CCC2(CC1)CN(C(=O)Cc1ccc(Cl)cc1)CCO2` was run?
Its value is 111%.

`Cc1ccc(NC(=O)C2=CN=S=N2)cc1` was tested. Which “Percent Effect” value did it give?
Its value is -3.511%.

How did the “Percent Effect” value turn out when `Cc1nnc(NC(=O)CN(C)CC2CCCN2c2cccnn2)s1` (configuration not stated) was run?
Its value is -3.874%.

`CC(C)(CNC(=O)C1CCCN1S(C)(=O)=O)N1CCOCC1` (configuration not stated) was tested. Which “Percent Effect” value did it give?
Its value is 0.9982%.

`CC(C)CN1C[C@H]2C[C@H](C(=O)NC3CCC3)[C@@H](C1)O2.O=C(O)C(F)(F)F` was tested. Which “Percent Effect” value did it give?
The value was 89.64%.

With `COc1ccc2c(c1)[C@@H](CCNC(C)=O)CC(C)(C)O2` as the compound, how does the “Percent Effect” value read?
The value was 118.9%.

Which “Percent Effect” value does the source give for `CCCN(Cc1cnn(C)c1)S(=O)(=O)c1cccc(F)c1C#N` here?
The value was 103.9%.

For `CC(C)(C)CC(=O)N1CC[C@H]2CC(=O)N(CCc3c[nH]cn3)CC[C@H]2C1`, which “Percent Effect” value is on record?
Its value is -18.99%.

For `O=C(NCCc1cccs1)N1CCC[C@H]1CO`, which “Percent Effect” value is on record?
Its value is -11.14%.

For `CCc1cc(NC(CCO)c2ccc(OC)cc2)n2nccc2n1` (configuration not stated), which “Percent Effect” value is on record?
The value was 6.902%.

How did the “Percent Effect” value turn out when `CC(C(=O)N1CCOCC1)n1cncn1` (configuration not stated) was run?
The value was 74.2%.

With `CC(=O)c1ccc(N2CCC3(CCC(=O)N(CCCO)C3)CC2)nc1` as the compound, how does the “Percent Effect” value read?
The value was -7.997%.

For `CS(=O)(=O)NC[C@]12COC[C@H]1CN(C(=O)C1CCSCC1)C2`, which “Percent Effect” value is on record?
The value was 57.64%.

With `Cc1c(NCc2ccccc2C#N)cccc1S(=O)(=O)NC1CC1` as the compound, how does the “Percent Effect” value read?
The value was 7.829%.

`CC(=O)N1CCCC1c1ccc(C(=O)N2CCOCC2)s1` (configuration not stated) was tested. Which “Percent Effect” value did it give?
Its value is -4.925%.

With `Cc1cc(C(=O)Nc2nnn[nH]2)ccc1I` as the compound, how does the “Percent Effect” value read?
Its value is -9.005%.

With `Cc1cnc(C(=O)N2C[C@@H]3[C@@H](C2)OCC(=O)N3CC2CCCC2)cn1` as the compound, how does the “Percent Effect” value read?
The value was 9.694%.

`CCCN1CCN(Cc2cc(Cl)cc(Cl)c2)[C@H]2CS(=O)(=O)C[C@H]21` was tested. Which “Percent Effect” value did it give?
Its value is 3.846%.

With `O=C(O)C(F)(F)F.O=C([C@H]1CC[C@@H]2[C@@H](CCN2C2CCCCC2)O1)N1CCOCC1` as the compound, how does the “Percent Effect” value read?
Its value is 120.9%.

For `Cc1ccc(CN2C(=O)CC[C@]23CC[C@@H](NC2CCOC2)CC3)cc1.O=C(O)C(F)(F)F` (some centres not stated), which “Percent Effect” value is on record?
The value was -29.75%.

For `COc1ccc2c(c1)nc1n2[C@@H](CNC(=O)c2cccnc2)COC1`, which “Percent Effect” value is on record?
Its value is -6.986%.

`Cc1cc(N2CCN(C(=O)c3cn(C)c4ccccc34)CC2)nc(C)n1` was tested. Which “Percent Effect” value did it give?
The value was 1.104%.

For `COc1ccc(C2(C(=O)N3CC(c4cccnc4)C3)CC2(C)C)cc1` (configuration not stated), which “Percent Effect” value is on record?
The value was -12.52%.

For `CCOC(=O)[C@@H]1[C@@H](OC)C(=O)N(C)C12CCN(C(=O)C(CC)CC)CC2`, which “Percent Effect” value is on record?
The value was 108.6%.

Which “Percent Effect” value does the source give for `CN(C)S(=O)(=O)N1CC[C@]2(C[C@H](Oc3cccnc3)CO2)C1.O=C(O)C(F)(F)F` here?
Its value is -11.38%.

`CC(=O)c1ccc(Cl)c(Cl)c1OCC(=O)NCC(F)(F)F` was tested. Which “Percent Effect” value did it give?
The value was -11.44%.

`COCCN1CCCc2sc(C(=O)Nc3ccc(C)nc3)nc21.O=C(O)C(F)(F)F` was tested. Which “Percent Effect” value did it give?
Its value is 8.218%.

How did the “Percent Effect” value turn out when `CN1CCCCC12CCN(C(=O)c1cccn1C)CC2.O=C(O)C(F)(F)F` was run?
Its value is -9.83%.

How did the “Percent Effect” value turn out when `Cc1cnc(C(C)(C)NC(=O)NCc2ccc(C#N)cc2F)s1` was run?
Its value is -5.008%.

Source: ChEMBL document CHEMBL3988442, “University of Dundee, Small-Polar-MMV Screening Library” (2021)
